Out of some 300,000 compounds screened, about 37,000 (12%) were called active. Rule as the data show it: active = max response mostly above about 13% (no sharp cut-off); inactive = mostly below about 14%. This excerpt belongs to a sample that is enriched for actives.
assay: Cycloheximide Counterscreen for Small Molecule Inhibitors of Shiga Toxin; conditions: cell reporter, cycloheximide protein synthesis inhibition counterscreen; hits give high values; also: read at 38.3 µM for the half of the compounds with a filed dose; 0% is about no effect

SMILES	max response
CCN1CCN(C(=O)CSc2ccc(C)cc2)CC1	15.7% (active)
COC(=O)Cn1nc(-c2ccccc2)c2cc(Cl)ccc21	-2.04% (inactive)
COCCn1c(C)cc(C(=O)CSc2nc3ccccc3c(=O)n2C(C)COC)c1C (stereo not drawn)	13.4% (inactive)
O=C(Cn1cc(-c2nnnn2-c2ccc(Cl)cc2)c(=O)c2ccccc21)c1ccccc1	-5.16% (inactive)
COc1ccc(CCNC(=O)/C(C#N)=C2\N=C(NC(=O)c3cccs3)c3ccccc32)cc1	-2.25% (inactive)
O=C(c1ccccc1)N1CCN(C(=O)N2CCCCC2)CC1	-3.32% (inactive)
COc1ccc(NC(=O)c2cn(CCC#N)nc2-c2ccc([N+](=O)[O-])cc2)cc1	-3.78% (inactive)
CCOC(=O)C1CCCN(S(=O)(=O)c2ccc(-n3cnnn3)c(C)c2)C1 (stereo not drawn)	-3.27% (inactive)
COc1ccc(C(=O)Oc2cc(/C=N/NS(=O)(=O)c3ccc(C)cc3)ccc2OC)cc1	1.6% (inactive)
CC(=O)Nc1cccc(NC(=O)c2c(-c3ccccc3)noc2C)c1	-1.94% (inactive)
NS(=O)(=O)c1ccc2nc(NC(=O)C3=COCCO3)sc2c1	31% (active)
COc1ccc(NC(=O)c2cccc(Cl)c2)c[n+]1[O-]	-3.34% (inactive)
COc1ccc(OC)c(S(=O)(=O)n2c([N+](=O)[O-])cnc2C)c1	1.29% (inactive)
Fc1ccc(COc2cccc(-c3n[nH]c(=S)o3)c2)cc1	5.34% (inactive)
O=C1N(Cc2ccc3c(c2)OCO3)c2ccccc2C1(O)c1c[nH]c2ccccc12 (stereo not drawn)	-2.27% (inactive)
Cc1ccc(CS(=O)Cc2ccc(C(=O)N3CCOCC3)o2)cc1 (stereo not drawn)	0.901% (inactive)
C=CCc1cccc2cc(C(=O)Nc3ccc(NC(C)=O)cc3)c(=O)oc12	7.03% (inactive)
O=C(CSc1cccc[n+]1[O-])NCCCc1ccccc1	10.3% (inactive)
CCCc1cc(=O)oc2cc(OCC(=O)Nc3ccc(CN4CCOCC4)cc3)c(Cl)cc12	-3.2% (inactive)
Cc1cc(S(=O)(=O)NC2CCCCC2)ccc1OCC(=O)NCc1cccnc1	-2.89% (inactive)

SMILES	max response
O=C(/C=C/NCc1ccc(F)cc1)c1ccccc1	53.1% (active)
O=C(c1ccccc1F)N1CCN(S(=O)(=O)c2ccc(Br)cc2)CC1	-10.6% (inactive)
O=C(NCc1ccco1)c1sc2cccc(F)c2c1Cl	24.8% (active)
Cc1ccc(CSc2nnc(-c3cnccn3)n2C)cc1	10.9% (active)
N#C/C(=C(/O)COC(=O)COc1ccc(Cl)cc1)c1nc2ccccc2[nH]1	-7.7% (inactive)
C=CCNC(=O)c1ccc(C)c(Br)c1	5.91% (inactive)
Cc1cccnc1NC(=O)CSc1nnc(COc2ccc(C(C)C)cc2)n1C	-8.69% (inactive)
CC(Oc1cc2oc(=O)c3c(c2cc1Cl)CCCC3)C(=O)NCc1ccncc1 (stereo not drawn)	-1.94% (inactive)
O=C(CC1SCCNC1=O)Nc1ccc(Cl)cc1 (stereo not drawn)	21.9% (active)
O=C(NCCCc1ccccc1)c1cc(COc2c(F)cccc2F)on1	31.8% (active)
O=C(CCc1ccccc1)Nc1ncc([N+](=O)[O-])s1	60.9% (active)
Cc1ccc(C)c(NC(=O)C2Cc3ccccc3CN2C(=O)OCc2ccccc2)c1 (stereo not drawn)	-3.28% (inactive)
COc1ccc(S(=O)(=O)N2CCOC2CNC(=O)C(=O)NCc2ccncc2)cc1OC (stereo not drawn)	-2.13% (inactive)
COC(=O)CSc1nc(C)c2ccc(OC)cc2n1	42.7% (active)
C=CCNC(=O)COc1coc(CN2CCN(Cc3ccccc3)CC2)cc1=O	-1.91% (inactive)
O=C(CN1CCOCC1)Nc1c(Cl)cc(Cl)cc1Cl	-2.9% (inactive)
O=C(c1cccc(F)c1)N1CCN(c2ccc([N+](=O)[O-])c3cccnc23)CC1	-5.99% (inactive)
COCCNC(=O)C(c1ccc(C)cc1)N(C(=O)CCC(=O)Nc1ccccn1)c1cccc(C)c1 (stereo not drawn)	-1.18% (inactive)
Cc1ccc(NS(=O)(=O)c2ccc(F)cc2)nc1	-3.76% (inactive)
CN(NS(=O)(=O)c1cccs1)c1ncc(C(F)(F)F)cc1Cl	-0.853% (inactive)

SMILES	max response
Cc1ccc(C(=O)NC(=S)NCCN2CCOCC2)cc1	31.2% (active)
COc1ccc(S(=O)(=O)N2CCCCCC2)cc1C(=O)OCC(=O)Nc1cc(C)on1	-1.32% (inactive)
CC1=C/C(=N\S(=O)(=O)c2ccccc2)C(C(C)C)=CC1=O	-2.83% (inactive)
Cc1ccc(C(=O)N/C(=C\c2cn(C)c3ccccc23)C(=O)N2CCN(C)CC2)cc1	1.99% (inactive)
CN1CCN(c2cc3c(cc2F)c(=O)c(C(=O)O)cn3CCF)CC1	-3.38% (inactive)
CCOCc1nnc(NC(=O)CCS(=O)(=O)Cc2ccccc2)s1	-1.02% (inactive)
COc1cc(C(=O)NCC2(c3ccccc3)CCCC2)ccc1OC(C)C	-3% (inactive)
CCOC(=O)C(C)n1cnc2scc(-c3ccc(C)c(C)c3)c2c1=O (stereo not drawn)	-0.876% (inactive)
Cc1cccc2cc3c(N)c(C(=O)N4CCCc5ccccc54)sc3nc12	-2.83% (inactive)
O=C(Oc1ccc([N+](=O)[O-])cc1)c1ccc(Cl)c(S(=O)(=O)N2CCCCC2)c1	7.89% (inactive)
Cc1cccc(N2C(=O)c3cccnc3C2=O)c1	7.77% (inactive)
CCCCN(CCCC)CC(O)Cn1c2ccccc2c(=O)c2ccccc21 (stereo not drawn)	1.42% (inactive)
O=C(/C=C/c1c(F)cccc1Cl)Nc1nn[nH]n1	-1.57% (inactive)
COc1ccccc1-n1c(C)nc2cc(C(=O)NCc3ccc4c(c3)OCO4)ccc21	5.54% (inactive)
Cc1ccc(N2C(=O)C3C4C=CC(CC4)C3C2=O)cc1Cl (stereo not drawn)	0.718% (inactive)
COC(=O)CCNc1ccc2c(c1)OCCO2	48.2% (active)
O=C(COc1nsnc1N1CCOCC1)Nc1ccccc1Cl	8.06% (inactive)
CSc1ncccc1C(=O)OCC(=O)N1CCOCC1	-5.04% (inactive)

— PubChem BioAssay AID2314 (National Center for Advancing Translational Sciences (NCATS), 2010)
